The list is not random: actives were taken first. Their share in the collection is about 1.3%.
CCT modulator: cytosolic chaperonin activity modulation; 0.3% of 360,000 active; purified chaperonin ATPase assay, HTRF ADP detection, 30 min; activity change, % (test concentration not listed), hits read low; in the data active = activity change below about -30%
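Enzyme 40 or 20 nM (batch-dependent) in Tris pH 7.4/KCl/MgCl2/DTT; cpd 76 uM single point; ATP 10 uM; 30 min 37 °C; Transcreener ADP HTRF detection, 30 min RT; ratio 665/615.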
CtBP-E1A inh: CtBP/E1A binding inhibition | AlphaScreen GST-E1A/His-CtBP binding, 1536-well; hits give low values | activity change, % (concentration not given with the values) | 0.49% of 340,000 active | AID 651724
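GST-E1A and His-tagged CtBP (125 nM each as 5X stock) were preincubated with pin-transferred compound for 2 h at 37 °C in the dark, then glutathione donor and nickel acceptor beads were added for 1 h before AlphaScreen reading.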
Akt phos inh: blocks phosphorylation of Akt; Neuro2A IGF-stimulated pAkt S473 HTRF, 20 min; hits give low values; activity change, % for hits at 50 µM; 0.32% of 360,000 active; AID 651550; in the data active = activity change below about -80%; inconclusive = mostly about -51% to -80%
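Single-point screen (50 µM final compound) in Neuro2A cells stimulated 20 min with 6 nM IGF at 37 deg C. After lysis, Ser473-phosphorylated Akt read by HTRF (ex 330 nm, em 615/665 nm) as the 665/615 ratio.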
Six1-Eya2 blk: blocks human Six1 binding to Eya2; AlphaScreen GST-Six1/His-Eya2 binding, biochemical; hits give low values; activity change, % (concentration not given with the values); 0.56% of 360,000 active
Target sequence (O00167 whole entry, looked up): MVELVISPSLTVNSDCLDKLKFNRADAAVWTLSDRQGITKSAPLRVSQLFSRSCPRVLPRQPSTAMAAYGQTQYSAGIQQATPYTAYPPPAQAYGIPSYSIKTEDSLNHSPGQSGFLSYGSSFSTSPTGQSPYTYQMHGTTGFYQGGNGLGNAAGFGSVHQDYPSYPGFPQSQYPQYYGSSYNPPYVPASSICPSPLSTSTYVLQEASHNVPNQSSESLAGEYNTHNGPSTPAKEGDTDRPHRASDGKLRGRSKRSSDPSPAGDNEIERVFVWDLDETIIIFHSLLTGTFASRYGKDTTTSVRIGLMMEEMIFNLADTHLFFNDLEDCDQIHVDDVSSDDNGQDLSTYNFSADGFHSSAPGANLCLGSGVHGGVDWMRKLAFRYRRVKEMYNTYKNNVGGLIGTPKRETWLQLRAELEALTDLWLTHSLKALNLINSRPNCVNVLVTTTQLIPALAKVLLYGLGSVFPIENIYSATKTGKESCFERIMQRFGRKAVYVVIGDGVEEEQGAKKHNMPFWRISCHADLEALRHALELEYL
Target sequence (Q15475 whole entry, looked up): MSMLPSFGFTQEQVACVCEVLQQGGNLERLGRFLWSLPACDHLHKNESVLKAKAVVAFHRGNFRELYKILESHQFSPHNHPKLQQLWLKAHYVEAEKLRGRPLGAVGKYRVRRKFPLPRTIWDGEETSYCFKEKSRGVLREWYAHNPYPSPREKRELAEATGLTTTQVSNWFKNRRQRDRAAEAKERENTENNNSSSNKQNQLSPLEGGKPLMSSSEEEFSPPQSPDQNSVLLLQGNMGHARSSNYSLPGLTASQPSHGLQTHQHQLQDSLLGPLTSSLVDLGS
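AlphaScreen with GST-Six1 and His-Eya2 (5X mix: 250 nM and 500 nM), glutathione donor and nickel acceptor beads; buffer 50 mM Tris pH 8.0, 300 mM NaCl, 1 mM TCEP; 1 h at 37 C in the dark.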
Of the large screens only hits and unclear results are named; the others gave an inactive call. Cut-off read from the data, not from the text of the source, unless noted: active = activity change below about -65%; inconclusive = mostly about -30% to -63%; inactive = weaker than that.

Cc1ccc(CCNC(=O)CS(=O)Cc2nc(-c3ccccc3Cl)oc2C)cc1 (stereo not given)	CCT modulator -60 (no result: CtBP-E1A inh, Akt phos inh)
COc1ccc(CCNS(=O)(=O)c2ccc(N3CCCC3=O)cc2)cc1	none
COc1ccc(NC(=O)CN2C(=O)COc3ccc(S(=O)(=O)N4CCOCC4)cc32)cc1Cl	CtBP-E1A inh -92.0
COc1ccc(C(=O)CCC(=O)N2CCN(c3ccc([N+](=O)[O-])cc3)CC2)cc1	none (no result: CtBP-E1A inh)
CCCc1nc(SCC(=O)N2CCN(c3ccccc3)CC2)c2c(=O)n(C)c(=O)n(C)c2n1	CCT modulator -39
O=C(Oc1cccc(C(=S)N2CCOCC2)c1)c1ccc([N+](=O)[O-])cc1[N+](=O)[O-]	Six1-Eya2 blk -68.8
COc1ccccc1N1CCN(C2CCCN(C(=O)c3ccsc3)C2)CC1 (stereo not given)	none
O=C(COC(=O)c1cc(-c2ccccc2Cl)nc2ccccc12)Nc1ncc(C(F)(F)F)cc1Cl	none
Cc1nnc(NC(=O)CSc2nc3ccccc3o2)s1	none
CC(C)COCC(O)CCC(=O)NNC(=S)Nc1ccccc1 (stereo not given)	none
O=C(Oc1c(CN2CCOCC2)cc(Cl)c2cccnc12)c1ccccc1Br	CtBP-E1A inh -69, Six1-Eya2 blk -94
COC(=O)c1cc2c(-c3ccccc3)c(C)c3ccccn3c-2c1C(=O)OC	CtBP-E1A inh inconclusive, Akt phos inh inconclusive, Six1-Eya2 blk -69
COc1cccc(C(NC(C)=O)c2ccc3cccnc3c2O)c1 (stereo not given)	CtBP-E1A inh -91, Six1-Eya2 blk -67
COc1ccc(C(=O)N2CCC(C)(C(=O)O)C2)c(OC)c1 (stereo not given)	none
CCN1CCN(c2ccc(S(=O)(=O)N3CCOCC3)cc2NC(=O)/C=C/c2ccc([N+](=O)[O-])cc2)CC1	none
CCNc1cc(=O)n(C)c(=O)n1C	Akt phos inh -122%
Cc1nn(-c2ccccc2)nc1C(=O)Oc1cc(C(F)(F)F)nn1-c1ccccc1	none
Cc1ccccc1NC(=O)CC(C)S(=O)(=O)c1ccc2c(c1)NC(=O)CO2 (stereo not given)	CCT modulator -62.5
FC(F)(F)c1cnc(N2CCC(=NOCc3ccc(Cl)cc3)CC2)c(Cl)c1	none
CCN(C(=O)CCS(=O)(=O)c1ccc(Br)cc1)c1ccc2c(c1)OCO2	Akt phos inh -108%
Nc1c(S(=O)(=O)O)cc(NC(=O)c2ccccc2)c2c1C(=O)c1ccccc1C2=O	Six1-Eya2 blk -71 (no result: CtBP-E1A inh)
COc1cc(C2C(C(=O)c3ccco3)=C(O)C(=O)N2c2cc(C)on2)cc(Br)c1O (stereo not given)	Akt phos inh -115%
CC(=O)Nc1ccc(Cc2ccncc2)cc1	Akt phos inh -113%
Cc1ccc(-c2csc3ncnc(-n4nc(C)cc4N)c23)cc1	CCT modulator -95
O=C(O)C1CCCN(S(=O)(=O)c2cccs2)C1 (stereo not given)	none
Cc1nc(N2CCN(Cc3ccccc3)CC2)nc2c1C(=O)CC(C)C2 (stereo not given)	Akt phos inh -110%
O=c1cc(-c2ccc(O)cc2)oc2c(-c3c(O)cc(O)c4c(=O)cc(-c5ccc(O)cc5)oc34)c(O)cc(O)c12	none
COC(=O)[C@]12CCCCC=C1N(Cc1ccccc1)C(=O)[C@H](CC(=O)N1CCN(C(=O)c3ccco3)CC1)C2	none
CCc1ccc(CN(C)CC(=O)Nc2ccc(S(=O)(=O)N3CCOCC3)cc2)cc1	none
CNC(=S)Nc1cccc2[nH]ncc12	none (no result: Akt phos inh)
COc1ccc([C@@H]2CC=C(C(=O)O)[C@H](c3ccccc3)N2S(=O)(=O)c2ccccc2C)cc1	CCT modulator -49 (no result: CtBP-E1A inh)
O=C(CCN1CCOCC1)NNC(=O)c1ccc([N+](=O)[O-])cc1[N+](=O)[O-]	none
CCOc1ccc(S(=O)(=O)Nc2cc(SCC(=O)O)c(O)c3ccccc23)cc1	none (no result: CtBP-E1A inh)
O=C(Cc1c[nH]c2ccccc12)NCc1ccc2c(c1)OCO2	CCT modulator -38 (no result: Akt phos inh)
CCOC(=O)c1cc(=O)nc(N)s1	none
COc1ccc(CC(=O)N/N=C/C=C/c2ccc3c(c2)OCO3)cc1OC	Six1-Eya2 blk -69
COc1nc(-c2ccc(C)cc2)ccc1-c1noc(-c2cccnc2)n1	Akt phos inh -105%
COc1ccc(S(=O)(=O)N(C)C[C@H]2Oc3ncc(-c4ccncc4)cc3C(=O)N([C@@H](C)CO)C[C@@H]2C)cc1	none
COc1cc(/C=C2/SC(=Nc3ccc(O)cc3)NC2=O)cc(OC)c1O	Six1-Eya2 blk -71
CCNC(=O)C1(C)CCCN1C(=O)c1ccc2c(c1)OCO2 (stereo not given)	none

Bioassay records: PubChem, National Center for Advancing Translational Sciences (NCATS)
